High-throughput results: PubChem BioAssay, National Center for Advancing Translational Sciences (NCATS)
HEK293 tox: cytotoxic in the GLP-1 receptor inverse agonist counter-screen; HEK293 cAMP-luciferase reporter cells, luminescence, 24 h; Potency, µM (titrated, usually from 38.3 µM), without a hit: top-dose activity change, negative = inhibition, most hits filed as inhibitors; hit rate 0.13% among 410,000;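 note: loss of luciferase light is scored as toxicity; potency is the fitted concentration of half-maximal effect; % is set by controls: 0 for no effect and ±100 for the full control effect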
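Seeding density was 200 cells/uL; after overnight-length (12 h) culture, 23 nL compounds went on for 24 h at 37 °C. Readout used a luciferase detection reagent, luminescence taken after 12 min at room temperature.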
TRPML1 ag: agonists of human TRPML1 channel; Q9GZU1; TRPML1-expressing cells, Ca2+ dye fluorescence, FDSS; activation, % (test concentration not listed); hit rate 0.12% among 410,000; AID 624414; in the data active = activation above about 50%; inconclusive = mostly about 30% to 49%; note: 0% is about no effect
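In this qHTS format, compounds were pin-transferred onto Ca8-dye-loaded TRPML1-DL cells induced with Tet overnight, and intracellular Ca2+ fluorescence was recorded kinetically for 110 s after a 10 s baseline. A subsequent 4uM final 54-4 (EC80) addition followed by a second 110 s read served as the antagonist phase.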
PTHR1 agonist: PTHR1 (human) receptor agonism | Potency, µM (series often up to 115 µM), for the others: top-dose activation, most hits filed as activators | HEK293 GP2 PTHR1 cells, GloSensor cAMP luminescence, 1 h | Q03431 | hit rate 0.075% among 410,000; note: potency is the fitted concentration of half-maximal effect; nearly all actives have a fitted effect of over 55% in size
Target sequence (Q03431 whole entry, looked up): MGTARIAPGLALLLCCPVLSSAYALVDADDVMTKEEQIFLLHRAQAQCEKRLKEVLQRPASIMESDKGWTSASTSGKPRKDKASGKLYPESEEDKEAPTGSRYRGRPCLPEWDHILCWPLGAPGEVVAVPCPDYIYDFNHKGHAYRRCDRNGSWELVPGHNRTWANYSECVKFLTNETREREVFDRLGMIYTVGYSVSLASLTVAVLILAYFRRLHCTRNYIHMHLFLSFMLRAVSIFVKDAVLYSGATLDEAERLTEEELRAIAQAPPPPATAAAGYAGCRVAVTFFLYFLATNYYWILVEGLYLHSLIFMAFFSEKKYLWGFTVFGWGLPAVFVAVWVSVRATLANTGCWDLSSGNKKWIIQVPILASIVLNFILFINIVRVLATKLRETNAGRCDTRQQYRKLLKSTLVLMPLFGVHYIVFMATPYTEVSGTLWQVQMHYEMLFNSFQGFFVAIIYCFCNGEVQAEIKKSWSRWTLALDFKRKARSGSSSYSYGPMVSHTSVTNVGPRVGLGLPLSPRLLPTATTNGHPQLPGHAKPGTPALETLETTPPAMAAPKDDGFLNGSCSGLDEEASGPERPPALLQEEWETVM
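HEK-293-derived GP2 cells expressing PTHR1 and a GloSensor cAMP reporter, 3,000/well, plated overnight, given luciferin plus IBMX (each 0.5 mM as added) for 1 h at 37 °C, then compound for 1 h at 37 °C. Luminescence was read after 15 min at room temperature.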
TRPML1 inh: inhibitors of human TRPML1 channel; hit rate 0.02% among 390,000; TRPML1-inducible cells, Ca2+ dye fluorescence, FDSS; active compounds read low; inhibition of EC80 agonist-evoked calcium signal; activity change, negative = inhibition, % (concentration not given with the values); Q9GZU1; in the data active = activity change below about -50%; inconclusive = between about -30% and that limit;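 note: stimulus is agonist 54-4 at its EC80 concentration; % is set by controls: 0 for no effect and ±100 for the full control effect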
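TRPML1-DL cells, Tet-induced overnight (~16 h, 37 °C) at 1,500 cells/well, were loaded with Ca8 no-wash dye plus quencher for 45-90 min at room temperature. Compounds were pinned during FDSS kinetic reading; agonist 54-4 at EC80 (4 uM final) then added.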
TRHR agonist: TRH receptor (human) agonism. AID 493084. P34981. activation, % at 2 µM. hit rate 0.18% among 360,000. TRHR cells, calcium flux fluo-8, FDSS agonist mode; in the data active = activation above about 30%; note: 0% is about no effect
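TRHR-expressing cells loaded with fluo-8 calcium dye; 23 nL library compound pin-transferred, kinetic FDSS fluorescence (Ex 480/Em 530) recorded about 180 s for agonist-induced calcium release, before a 10 nM TRH EC20 addition for potentiator mode.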
TRHR enhancer: allosteric enhancers of human TRH receptor; AID 493056; TRHR cells, fluo-8 calcium fluorescence, EC20 TRH enhancement; enhancement, % at 2 µM; hit rate 0.66% among 360,000; P34981; in the data active = enhancement above about 30%; note: 0% is about no effect
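Enhancer read-out: after compound pinning and an initial kinetic agonist-mode read, an EC20 of TRH (10 nM final) was injected and fluo-8 calcium signal (Ex 480/Em 530) followed at 1 s/cycle for 100 cycles in TRHR-expressing cells.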
* hit, by the source's call; i = inactive; ? = inconclusive; . = not tested or not shown; [ ] = dose if it differs, or a comment. A selection: hits, their analogues and other compounds. The true share with any hit is near 0.93%. Unless noted, calls come from the whole dose curve; as a rule, active = well fitted curve in the direction sought with a large enough effect; inconclusive = small, poorly fitted or top-dose-only effect, or another doubt; inactive = no such curve, though single readings can be large; an effect the other way counts as inactive or inconclusive.

SMILES	HEK293 tox	TRPML1 ag	PTHR1 agonist	TRPML1 inh	TRHR agonist	TRHR enhancer
CC(=O)Nc1ccc(S(=O)(=O)NNC(=O)c2cccc(Br)c2)cc1	-1%	1	i	27	0	38*
O=C(NC1CCCN(Cc2ccc(Cl)cc2)C1)c1ccnc(Cl)c1 (centres undefined)	-5%	0	-13%	17	-2	32*
Cc1ccc(/C=C2\CCC3=C2OC(N)=C(C#N)C3c2ccc(C)cc2)cc1 (centres undefined)	142%	?	i	-1	68*	15
O=C1CC(c2nc3ccccc3[nH]2)CN1c1cccc(Cl)c1 (centres undefined)	1%	-1	i	-2	0	1
COc1ccc(C2=C/C(=C/c3cccnc3)C(=O)O2)cc1OC	-8%	?	i	1	45*	2
CC(C)C(OC(=O)CNC(=O)c1ccccc1)C(=O)Nc1cc(C(F)(F)F)ccc1Cl (centres undefined)	.	.	.	.	1	-6
O=C(OCc1ccccc1)C1CCCN1C(=O)c1cccs1 (centres undefined)	-10%	1	?	10	-1	39*
NS(=O)(=O)c1cccc(NC(=O)COc2ccc([N+](=O)[O-])cc2)c1	-1%	0	-10%	-2	0	33*
c1ccc2c(c1)oc1c(NCC3CCCO3)ncnc12 (centres undefined)	-13%	0	-73%[57.5 µM]	-1	0	37*
Cc1cccc(C(=O)NNC(=S)NC(=O)c2ccccc2)c1	-1%	70*	-13%	6	.	.
COC(=O)c1ccc(Cl)c(-c2ccc(/C=N/NC(=O)Nc3ccccc3)o2)c1	0%	-1	i	-14	0	31*
Cc1ccc(C(=O)NC2CCCC2)s1	4%	0	i	10	0	32*
C=CC[n+]1cccc2cccc(O)c21	.	3	.	.	.	.
Nc1ncn(C(=S)Nc2ccccc2)n1	4.5µM*	0	-8%	32	.	.
CCCCN(CCCC)c1ccc(Cn2ccc3ccccc32)cc1	.	0	.	.	.	.
O=C(NC1CCCc2ccccc21)c1cnn2c1NC(=C1CC1)C=C2C(F)F (centres undefined)	.	0	.	.	.	.
Cc1cnc2c(C)cccc2c1/C=C/c1ccc(N(C)C)cc1	.	0	.	.	.	.
CCCC(=O)N(C)c1ccc(/C=C2\C=Cc3ccccc32)cc1	.	-1	.	.	.	.
Cc1sc2ncn(CC(=O)NCCCC(=O)N3CCC(C)CC3)c(=O)c2c1C	-3%	-1	i	6	0	-2
CCOc1cc(/C=C2\CN(C)C/C(=C\c3ccc(O)c(OCC)c3)C2=O)ccc1O	?	1	-27%	-1	2	6
Clc1cccc(OCCCCN2CCCCC2)c1	6%	0	i	-12	0	34*
CCCN1CNc2c(c(=O)[nH]c(=S)n2CCc2ccccn2)C1	.	0	.	.	.	.
CC(=O)Nc1sc(N/N=C\c2ccccc2F)nc1-c1cccs1	-4%	0	-12%	-13	0	36*
Cc1ccc(C)c(S(=O)(=O)N2CCN(C(=O)C3CCN(c4ncnc5sc(C)c(C)c45)CC3)CC2)c1	-24%	74*	-26%	-8	1	34*
C[N+](C)(C)c1ccc(/C=C2\C=Cc3ccccc32)cc1	.	0	.	.	.	.
SMILES	HEK293 tox	TRPML1 ag	PTHR1 agonist	TRPML1 inh	TRHR agonist	TRHR enhancer
CC(=O)c1sc2nsc(SCCN3CCOCC3)c2c1N	-4%	1	i	-12	0	-13
O=[N+]([O-])c1ccc2c(c1)/C(=C/c1ccc(C=S)cc1)C=C2	.	-1	.	.	.	.
c1cc2c(cc1Cc1cncc(Cc3ccc4c(c3)OCO4)c1)OCO2	.	-1	.	.	.	.
COCCn1c2nc(=O)n(-c3ccccc3)c(=O)c-2nc2ccccc21	321%	59*	i	-9	.	.
O=C1C(Nc2ccccc2)=C/C(=N/S(=O)(=O)c2cccs2)c2ccccc21	4.5µM*	1	i	56	0	-5
COc1ccc(C(=O)Nc2ccc(NC(=O)c3ccco3)cc2)cc1	-17%	0	-2%	-1	-2	39*
Cc1noc(C)c1C(=O)OCC(=O)Nc1ccc(C(N)=O)cc1	-4%	-1	i	-11	1	-4
Cc1cc(C)nc(-n2nc(C)cc2NC(=O)CN2CCc3ccccc3C2)n1	5µM*	1	i	-13	0	-4
CCCCn1nnnc1SCC(=O)c1ccc(C)c(C)c1	-3%	0	i	1	-1	5
CCCC[C@@H]1CCCO[C@@](C(=O)NCc2ccccc2)(C(F)(F)F)C1	.	0	.	-4	.	.
CCC1(C)Cc2c(sc3c2c(=O)n(C)c2nnc(SCc4ccccc4)n32)CO1 (centres undefined)	12%	0	3%	7	-1	3
c1ccc(Nc2nc(-c3ccccn3)cs2)cc1	3.2µM*	0	-16%	17	1	5
CCCn1c(=O)c2sccc2n2c(CCCC(=O)NC3CCCCC3)nnc12	-4%	-1	-14%	16	0	0
COc1cccc(C2CC(C(F)(F)F)n3ncc(C(=O)NC(C)(C)C)c3N2)c1 (centres undefined)	-15%	-1	i	-4	0	-3
CC(=O)NCCNC(=O)c1ccc2c(=O)n(CCc3ccccc3)c(=O)[nH]c2c1	-3%	1	-55%	-11	0	6
CCn1c(C(=O)N2CCCC(C(=O)N3CCN(c4cc(C)ccc4C)CC3)C2)cc2sccc21 (centres undefined)	43%	65*	-105%	-11	0	-1
CCOC(=O)C(NC(=O)Nc1ccc(F)cc1F)(Oc1ccccc1)C(F)(F)F (centres undefined)	-11%	0	i	3	-2	31*
CN(C)c1ccc(/C=C/c2ccnc3c(Cl)ccc(Cl)c23)cc1	.	64*	.	.	.	.
CCOC(=O)c1cnc(-n2nc(C)cc2C)nc1N(CC)CC	2.8µM*	-1	?	4	-2	12
O=S(=O)(c1ccccc1C(F)(F)F)N1CCN(c2nc(-c3ccccc3)nc3ccccc23)CC1	.	0	.	.	.	.
CCOc1ccc(Nc2oc(-c3ccc(Cl)cc3)nc2C#N)cc1	-26%	0	i	-5	0	0
Cc1sc(NC(=O)C2CCCCC2)c(C#N)c1-c1ccccc1	0%	83*	i	-14	0	5
CCc1nc(=O)c(-c2ccccc2)c(C)n1-c1ccccc1	-23%	2	i	-53*	0	37*
